Results filed as inconclusive are left out. Unmarked numbers belong to inactive results. Active and inactive are the calls of the source. The call rests on the fitted dose curve; in most records, active means well fitted cell-killing curve with a large enough effect; inconclusive means small, poorly fitted or top-dose-only effect, or effect the other way; inactive means flat fitted curve, though single readings scatter.

Common to all, as to assay: Primary qHTS to identify gynecologic anti-cancer compounds using libraries of approved drugs and bioactive compounds (AID 1345084); further: nearly all actives have a fitted effect of over 55% in size
For one test, the system named is C33A. To be noted: Gynecologic cancer cell panel viability, ATPlite luminescence, 48 h; series mostly up to 57.5 µM. The gist of the method: (§1)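 Cells, 1,000 per well, plated 16 h, then exposed 48 h at 37 C to compounds. Viability by ATPlite luminescence after 15 min at room temperature.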
For orientation: In ATP-based viability assays light output follows the ATP content of the culture.

For a further test, the system named is CAOV3. To be noted: Gynecologic cancer cell panel viability, ATPlite luminescence, 48 h; series mostly up to 57.5 µM. The method in brief: as §1
The next test has as its system CASKI. To be noted: Gynecologic cancer cell panel viability, ATPlite luminescence, 48 h; series mostly up to 57.5 µM. The gist of the method: as §1
A further test concerns Es-2. To be noted: Gynecologic cancer cell panel viability, ATPlite luminescence, 48 h; series mostly up to 57.5 µM. The method in brief: as §1
For a further test, the system named is HeLa. To be noted: Gynecologic cancer cell panel viability, ATPlite luminescence, 48 h; series mostly up to 57.5 µM. The method in brief: as §1
The test system of a further test is Hek293T. To be noted: Gynecologic cancer cell panel viability, ATPlite luminescence, 48 h, control line for the selectivity index; series mostly up to 57.5 µM. The method in brief:
as §1

The subject of another test is JEG-3. To be noted: Gynecologic cancer cell panel viability, ATPlite luminescence, 48 h; series mostly up to 57.5 µM. The method in brief: as §1
For another test, the system named is OV90. To be noted: Gynecologic cancer cell panel viability, ATPlite luminescence, 48 h; series mostly up to 57.5 µM. The method in brief: as §1
In another test the test system is PA-1. To be noted: Gynecologic cancer cell panel viability, ATPlite luminescence, 48 h; series mostly up to 57.5 µM. The method in brief:
as §1

Another test deals with Tov-21-G. To be noted: Gynecologic cancer cell panel viability, ATPlite luminescence, 48 h; series mostly up to 57.5 µM. The method in brief: as §1
In the next test the test system is Tov112D. To be noted: Gynecologic cancer cell panel viability, ATPlite luminescence, 48 h; series mostly up to 57.5 µM. The gist of the method: as §1
On the % scale 0 is the no-effect control and ±100 the full control effect; potency means the concentration at half of the fitted maximal effect.

With `CS(=O)(=O)c1ccc([C@H](CC2CCCC2)C(=O)Nc2nccs2)cc1`, the Potency result with C33A, in the test with CAOV3, in the test with CASKI, in the test on Es-2, in the test on HeLa and in the test with Hek293T was “inactive” throughout. The Potency result with JEG-3, in the test with OV90, in the test on PA-1, with Tov-21-G and with Tov112D was “inactive” throughout.

On to `O=S(=O)(c1ccc(S(=O)(=O)n2cnc3ccccc32)cc1)N1CCCCCC1`, for which the Potency result in the test with C33A, in the test with CAOV3, in the test on CASKI, in the test with Es-2, in the test on HeLa and with Hek293T was “inactive” each time. Besides, the Potency result in the test with JEG-3, with OV90, with PA-1, with Tov-21-G and in the test on Tov112D was “inactive” each time.

Take `CC1CC(O)/C=C/C(O)C(O)CC(=O)Cc2c(Cl)c(O)cc(O)c2C(=O)O1` (stereo unspecified): the Potency entry in the test on C33A, in the test with CAOV3, in the test on CASKI, in the test with Es-2, with HeLa and in the test with Hek293T was “inactive” each time. The Potency result in the test on JEG-3, with OV90, in the test with PA-1, in the test with Tov-21-G and with Tov112D was “inactive” in each case.

For `OC[C@@]1(O)CO[C@@H](OC[C@H]2O[C@@H](Oc3c[nH]c4ccccc34)[C@H](O)[C@@H](O)[C@@H]2O)[C@@H]1O`, the Potency entry in the test on C33A, in the test with CAOV3, with CASKI, in the test with Es-2, in the test with HeLa and with Hek293T was “inactive” each time. Also, the Potency result in the test with JEG-3, with OV90, in the test on PA-1, in the test with Tov-21-G and with Tov112D was “inactive” each time.

With `CCNC(=O)C1OC(n2cnc3c(N)nc(NCCc4ccc(CCC(=O)O)cc4)nc32)C(O)C1O` (stereo unspecified), the Potency result in the test with C33A, in the test on CAOV3, in the test on CASKI, in the test with Es-2, in the test with HeLa and in the test with Hek293T was “inactive” throughout. Moreover, the Potency entry in the test with JEG-3, with OV90, in the test on PA-1, in the test on Tov-21-G and in the test with Tov112D was “inactive” throughout.

In the case of `CC(C)=CCC(O)/C(C)=C/CO[C@@H]1O[C@H](CO)[C@@H](O)[C@H](O)[C@H]1O` (stereo partly specified), the Potency result in the test on C33A, with CAOV3, in the test on CASKI, in the test on Es-2, in the test on HeLa and with Hek293T was “inactive” each time. Moreover, the Potency entry in the test on JEG-3, in the test on OV90, with PA-1, with Tov-21-G and in the test with Tov112D was “inactive” in each case.

With `O=C(Cc1ccc(-c2ccccc2)cc1)NC1CCC1`, the Potency result in the test with C33A, with CAOV3, in the test with CASKI, in the test on Es-2, in the test on HeLa and with Hek293T was “inactive” throughout. In addition, the Potency result in the test with JEG-3, with OV90, with PA-1, with Tov-21-G and with Tov112D was “inactive” in each case.

For `O=C(O)c1ccccc1NC(=O)N1CCC(c2ccccc2C(F)(F)F)CC1`, the Potency result with C33A, in the test with CAOV3, in the test with CASKI, in the test on Es-2, with HeLa and with Hek293T was “inactive” throughout. Moreover, the Potency entry in the test on JEG-3, in the test with OV90, in the test on PA-1, with Tov-21-G and with Tov112D was “inactive” in each case.

For the molecule `C[C@@H]1CC[C@]2(C(=O)O)CC[C@]3(C)C(=CCC4[C@@]5(C)C[C@@H](O)[C@H](O)[C@@](C)(CO)C5CC[C@]43C)C2[C@]1(C)O` (stereo partly specified), the Potency entry with C33A, in the test with CAOV3, with CASKI, in the test with Es-2, with HeLa and in the test on Hek293T was “inactive” in each case. Also, the Potency entry with JEG-3, in the test with OV90, in the test on PA-1, in the test with Tov-21-G and in the test with Tov112D was “inactive” throughout.

Consider `C[C@@]1(O)[C@H](O)[C@@H](CO)O[C@H]1n1ccc(N)nc1=O`, for which the Potency entry in the test on C33A, with CAOV3, in the test on CASKI, with Es-2, in the test on HeLa and in the test with Hek293T was “inactive” in each case. Moreover, the Potency result with JEG-3, in the test with OV90, in the test on PA-1, in the test with Tov-21-G and in the test with Tov112D was “inactive” each time.

For `CC(=O)O[C@H]1C[C@@](O)(C(C)C)C2[C@@H](OC(=O)c3ccc(O)cc3)C[C@@]3(C)O[C@H]3C[C@]21C` (stereo partly specified), the Potency result in the test with C33A, in the test on CAOV3, with CASKI, in the test on Es-2, with HeLa and in the test with Hek293T was “inactive” throughout. Moreover, the Potency result with JEG-3, in the test with OV90, in the test with PA-1, in the test on Tov-21-G and with Tov112D was “inactive” throughout.

As to `COc1ccc(CN2C(=O)C(=O)c3cc(S(=O)(=O)N4CCC[C@H]4COc4cccnc4)ccc32)cc1`, the Potency entry in the test with C33A, with CAOV3, with CASKI, with Es-2, in the test on HeLa and with Hek293T was “inactive” each time. For the same molecule, the Potency result in the test on JEG-3, with OV90, with PA-1, with Tov-21-G and with Tov112D was “inactive” each time.

As for `CCCOc1ccc(-c2nc(OC)c3ccccc3n2)cc1`, the Potency entry with C33A, with CAOV3, with CASKI, with Es-2, in the test on HeLa and with Hek293T was “inactive” in each case. Moreover, the Potency entry in the test with JEG-3, in the test on OV90, in the test on PA-1, in the test on Tov-21-G and in the test on Tov112D was “inactive” each time.

As for `C[C@H](C/C=C/C(C)(C)O)[C@H]1CC[C@@]2(C)[C@@H]3[C@@H](O[C@@H]4O[C@H](CO)[C@@H](O)[C@H](O)[C@H]4O)C=C4C(CC[C@H](O)C4(C)C)[C@]3(C=O)CC[C@]12C` (stereo partly specified), the Potency entry in the test on C33A, in the test on CAOV3, with CASKI, in the test with Es-2, in the test with HeLa and in the test on Hek293T was “inactive” each time. The Potency entry with JEG-3, in the test with OV90, with PA-1, in the test on Tov-21-G and with Tov112D was “inactive” in each case.

For `N[C@@]1(C(=O)O)CC[C@H]2[C@H](C(=O)O)[C@H]21`, the Potency entry with C33A, with CAOV3, in the test with CASKI, in the test on Es-2, with HeLa and in the test on Hek293T was “inactive” each time. Also, the Potency entry in the test on JEG-3, with OV90, in the test on PA-1, with Tov-21-G and in the test with Tov112D was “inactive” each time.

With `C/C1=C\CC[C@H](C)CCO[C@@H]2O[C@H](CO[C@@H]3OC[C@](O)(COC1=O)[C@H]3O)[C@@H](O)[C@H](O)[C@H]2O`, the Potency result in the test on C33A, in the test on CAOV3, in the test with CASKI, in the test with Es-2, in the test with HeLa and with Hek293T was “inactive” throughout. Moreover, the Potency result in the test with JEG-3, in the test with OV90, with PA-1, in the test with Tov-21-G and in the test with Tov112D was “inactive” each time.

As for `C[C@@H]1O[C@@H](O[C@H]2[C@H](O)[C@@H](O)[C@H](O[C@H]3[C@H](O[C@H]4CC[C@@]5(C)C(=CC[C@@H]6C5CC[C@]5(C)[C@@H]7[C@H](C[C@@H]65)O[C@]5(CC[C@@](C)(CO[C@@H]6O[C@H](CO)[C@@H](O)[C@H](O)[C@H]6O)O5)[C@H]7C)C4)O[C@H](CO)[C@@H](O)[C@@H]3O)O[C@@H]2CO)[C@H](O)[C@H](O)[C@H]1O` (stereo partly specified), the activity change, negative = cytotoxicity in the test on C33A is 1.06% [at 11.6 µM]; in the test with CAOV3, -9.22% [at 11.6 µM]; in the test with CASKI, 21.1% [at 11.6 µM]; in the test with Es-2 it was 3.9% [at 11.6 µM]; with HeLa, 6.34% [at 11.6 µM]; in the test with Hek293T, -9.56% [at 11.6 µM]. Moreover, the activity change, negative = cytotoxicity was 4.71% [at 11.6 µM] in the test on JEG-3, 5.27% [at 11.6 µM] with OV90 and 13% [at 11.6 µM] with Tov112D. In addition, the Potency with PA-1 is 1780 nM (active).

Source of the values: PubChem BioAssay (NCATS).
